Several values for one entry are separate records, joined by “and”; a condition that tells them apart may be missing. Equal values may be shown once.

Common to all, as to type: functional
Test [1] deals with Solute carrier family 2, facilitated glucose transporter member 1 (Homo sapiens) (UniProt P11166). The test can be described thus: ST_JUDE_LEISH: Cytotoxicity at 2uM final concentration against transgenic Leishmania Mexicana promastigotes LmGLUT1 that are glucose transport deficient and complemented with the human glucose transporter GLUT1. Activity is measured by DNA content using SYBR green in vitro.

Test [2] deals with Hexose transporter 1 (Plasmodium falciparum) (UniProt O97467). Kind of test: ST_JUDE_LEISH: Cytotoxicity at 2uM final concentration against transgenic Leishmania Mexicana promastigotes LmPfHT that are glucose transport deficient and complemented with the Plasmodium falciparum hexose transporter. Activity is measured by DNA content using SYBR green in vitro.
Test [3] addresses Glucose transporter (Leishmania mexicana) (UniProt O61059). The test can be described thus: ST_JUDE_LEISH: Cytotoxicity at 2uM final concentration against transgenic Leishmania Mexicana promastigotes LmGT2 that are glucose transport deficient and complemented with the L. Mexicana glucose transporter 2. Activity is measured by DNA content using SYBR green in vitro.

Sequence of Solute carrier family 2, facilitated glucose transporter member 1 (Homo sapiens) (P11166 whole entry): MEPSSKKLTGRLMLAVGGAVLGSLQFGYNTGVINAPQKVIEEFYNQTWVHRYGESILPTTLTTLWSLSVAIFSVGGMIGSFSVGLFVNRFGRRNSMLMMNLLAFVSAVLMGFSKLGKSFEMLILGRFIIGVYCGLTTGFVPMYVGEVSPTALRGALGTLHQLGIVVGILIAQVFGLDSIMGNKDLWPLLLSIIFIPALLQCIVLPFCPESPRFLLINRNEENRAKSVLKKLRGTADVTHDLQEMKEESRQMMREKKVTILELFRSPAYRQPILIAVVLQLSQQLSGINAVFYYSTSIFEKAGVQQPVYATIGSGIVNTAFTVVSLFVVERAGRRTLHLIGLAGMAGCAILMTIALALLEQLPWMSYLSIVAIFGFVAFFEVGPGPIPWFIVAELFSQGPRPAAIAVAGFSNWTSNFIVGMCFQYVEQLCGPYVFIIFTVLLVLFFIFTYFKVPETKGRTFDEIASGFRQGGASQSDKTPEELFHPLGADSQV

In the case of `CCOc1ccc(CN(CCc2ccc3c(c2)OCO3)Cc2cc(OC)ccc2O)cc1`, the inhibition turned out to be 4.49% in test [1], 4.01% in test [2] and 6.07% in test [3].

In the case of `O=C(/C=C/c1ccc(O)cc1)NC1CCC(CN2CCC(c3c[nH]c4ccccc34)CC2)CC1` (stereo not given), the inhibition was -4.73% in test [1], -2.63% in test [2] and -0.07% in test [3].

With `COc1ccc2[nH]cc(C3CCN(Cc4ccc(NC(=O)c5ccc(-c6ccccc6)cc5)cc4)CC3)c2c1`, the inhibition in test [1] was 3.87%; in test [2], 2.27%; in test [3], 3.28%.

For `C=CC12CCN(CC1)C(C(O)c1ccnc3ccc(OC)cc13)C2` (stereo not given), the inhibition in test [1] is 0.26%; in test [2], 0.03%; in test [3], -0.85%.

As for `CC[C@H]1CN2CC[C@@H]1C[C@H]2[C@H](O)c1cc(N2CCC(c3ccccc3)CC2)nc2ccc(OC)cc12`, the figures for the inhibition in test [1], in test [2] and in test [3] were 8.84%, 6.56% and 2.67%, respectively.

As for `O=C1c2ccccc2CCC1CCN1CC=C(c2c[nH]c3ccccc23)CC1` (stereo not given), the inhibition in test [1] turned out to be 2.89%; in test [2], 3.52%; in test [3], 3.16%.

`CC(Cc1ccc(OCCCCOc2ccccc2)cc1)NCCC1CCCN1C` (stereo not given): the inhibition in test [1] stood at 103%; in test [2] it was 97.7%; in test [3], 103%.

For the compound `COCC(=O)N(Cc1cccc(-c2ccc(CNCCc3ccccc3)cc2)c1)C1CCN(Cc2ccccc2)CC1`, the inhibition in test [1] came to 3.83%; in test [2], 5.42%; in test [3], 2.98%.

Regarding `O=C(/C=C/c1cc([N+](=O)[O-])ccc1Cl)NC1CCC(CN2CCC(c3c[nH]c4ccccc34)CC2)CC1` (stereo not given), the inhibition was determined as 2.1% in test [1], 1.69% in test [2] and 2.13% in test [3].

Consider `Cc1[nH]c2cc(F)ccc2c1C1=CCN(CCCCC2(C)C(=O)Nc3c(F)cccc32)CC1` (stereo not given), for which the inhibition in test [1] is 3.71%; in test [2] it was 5.17%; in test [3], 4.44%.

`O=C(NC1CCC(CN2CCC(c3c[nH]c4ccccc34)CC2)CC1)c1ccc(-c2cc(C(F)(F)F)ccc2Cl)o1` (stereo not given): the values for the inhibition in test [1], in test [2] and in test [3] were 4%, 6.53% and 3.83%, respectively.

With `O=C(/C=C/c1ccc(Cl)cc1Cl)NC1CCC(CN2CCC(c3c[nH]c4ccccc34)CC2)CC1` (stereo not given), the inhibition in test [1] came out at 10.9%; in test [2], 13.1%; in test [3], 9.99%.

As to `Cc1cccc2[nH]cc(C3CCN(CC4CCC(NC(=O)/C=C/c5ccc(Cl)c(Cl)c5)CC4)CC3)c12` (stereo not given), the inhibition turned out to be 0.63% in test [1], 6.74% in test [2] and 0.15% in test [3].

For `O=C(C=Cc1ccc(F)c(Br)c1)NC1CCC(CN2CCC(c3c[nH]c4ccccc34)CC2)CC1` (stereo not given), the inhibition in test [1] is 0.26% and 5.78%; in test [2], -0.2% and 4.24%; in test [3], -1.48% and 3.84%.

Take `CCCCCCCSc1ccc(CC(C)NCC(O)c2cccc(Cl)c2)cc1` (stereo not given): the inhibition worked out at 4.14% in test [1], 4.49% in test [2] and 4.37% in test [3].

Turning to `O=C(NC1CCC(CN2CCC(c3c[nH]c4ccccc34)CC2)CC1)c1cc(-c2cccc(Cl)c2)n(-c2ccc(Cl)cc2Cl)n1` (stereo not given), the values for the inhibition in test [1], in test [2] and in test [3] were 1.34%, -0.46% and 0.47%, respectively.

As to `Cc1cc(C(=O)NC2CCN(CC3(c4ccc(Cl)cc4)CCC3)CC2)on1`, the inhibition in test [1] is 0.83%; in test [2] it was -0.05%; in test [3], 0.13%.

For the compound `Cc1[nH]c2ccccc2c1C1=CCN(CCN2CCOc3c(Br)cccc3C2=O)CC1`, the inhibition worked out at 1.66% in test [1], 1.57% in test [2] and 1.55% in test [3].

For the compound `N[C@@H](CCN1CCC(c2cccc(O)c2)CC1)Cc1ccc(F)c(F)c1`, the inhibition in test [1] was 3.74%; in test [2], 2.04%; in test [3] it was 0.73%.

As to `CCCc1ccc2c(c1O)CCC(N(CCC)CCC)C2` (stereo not given), the inhibition is 2.32% in test [1], 2.51% in test [2] and 2.48% in test [3].

Consider `O=C(Nc1cc(C(F)(F)F)cc(C(F)(F)F)c1)N1CCC(CN2CCC(c3c[nH]c4ccccc34)CC2)CC1`, for which the inhibition in test [1] was determined as 2.61%; in test [2], 3.46%; in test [3], 1.9%.

`CC[C@H]1CN2CC[C@H]1C[C@H]2[C@H](O)c1ccnc2ccc(O)cc12`: the inhibition in test [1] came out at 0.99%; in test [2] it was 2.1%; in test [3], 1.04%.

`COCCNCc1cccc(-c2ccccc2CN(C(=O)Nc2ccccc2)C2CCN(Cc3ccccc3)CC2)c1`: the values for the inhibition in test [1], in test [2] and in test [3] were -0.65%, -2.21% and 4.23%, respectively.

Take `COc1cc2c(c(OC)c1OC)C[C@H]1c3c(cc4c(c3-2)OCO4)CCN1C`: the inhibition in test [1] is -0.22%; in test [2] it was 1.49%; in test [3] it was 1.06%.

Consider `COc1ccc(O)c(CN2CCN(c3cc(C)ccc3C)CC2)c1`, for which the inhibition in test [1] worked out at 2.93%; in test [2], 3%; in test [3] it was 2.89%.

Take `CC(C)CNCc1cccc(-c2ccc(CN(C(=O)NC3CCCCC3)C3CCN(Cc4ccccc4)CC3)cc2)c1`: the figures for the inhibition in test [1], in test [2] and in test [3] were 4.72%, 5.99% and 5.84%, respectively.

`O=C(NC1CCC(CN2CCC(c3c[nH]c4ccccc34)CC2)CC1)c1cc(-c2ccccc2Cl)n(-c2cccc(Cl)c2)n1` (stereo not given): the inhibition in test [1] came to 3.93%; in test [2], 2.86%; in test [3], 1.71%.

In the case of `Cc1cc(NC(=O)[C@@H](Nc2ccc(C#N)c3ccccc23)C2CCCCC2)ccc1F`, the results for the inhibition in test [1], in test [2] and in test [3] were -1.97%, -0.16% and -0.25%, respectively.

As to `CC[C@H]1CN2CC[C@H]1C[C@H]2[C@H](O)c1cc(N2CCCC(CO)C2)nc2ccc(OC)cc12` (stereo not given in full), the inhibition in test [1] was found to be 2.62%; in test [2], 1.73%; in test [3], 0.11%.

As for `COc1ccc(CN(C2CC2)C(C)C(=O)c2[nH]c(C)c(C(C)=O)c2C)cc1` (stereo not given), the figures for the inhibition in test [1], in test [2] and in test [3] were -1.09%, 1.96% and -1.15%, respectively.

For the compound `O=C(/C=C/c1ccccc1Cl)NC1CCC(CN2CCC(c3c[nH]c4ccccc34)CC2)CC1` (stereo not given), the inhibition was 2.44% and 5.03% in test [1]; 0.61% and 3.12% in test [2]; -3.81% and 6.89% in test [3].

As for `CS(=O)(=O)Nc1ccc2[nH]cc(C3CC4CCC(C3)N4CC3CCC(NC(=O)/C=C/c4ccc(Cl)c(Cl)c4)CC3)c2c1` (stereo not given), the inhibition in test [1] was found to be 5.91%; in test [2], 5.37%; in test [3], 5.09%.

Turning to `COc1cccc(C2(NC[C@@H](O)[C@H](Cc3ccccc3)NC(=O)c3ccccc3)CCCCC2)c1`, the inhibition is 0.07% in test [1], -1.37% in test [2] and -4.56% in test [3].

In the case of `COC(=O)c1ccc(CC(C)NCC(O)c2cccc(C(F)(F)F)c2)c(OC)c1` (stereo not given), the inhibition in test [1] worked out at 6.43%; in test [2], 5.12%; in test [3] it was 5.25%.

For the compound `COC(=O)c1ccc(CC(C)NCC(O)c2cccc3ccccc23)cc1` (stereo not given), the inhibition in test [1] was 4.9%; in test [2] it was 3.26%; in test [3], 2.22%.

The record behind these values is ChEMBL document CHEMBL3433997, “St. Jude Leishmania screening dataset” (2016).
